# PubChem BioAssay (NCI)
# About 83,000 compounds went through this panel and 20% of them were active in at least one assay; those are over-represented in the sample as a whole.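 Method: cells in 96-well plates; compound added at one concentration; 48 h incubation; percent growth measured; values under 10 scored active.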 Unmarked numbers belong to inactive results. Calls of active or inactive are those of the source.
# Legend:
# Assay in all cases: NCI-60 one-dose screen, 48 h (100 = growth as untreated, 0 = no growth, -100 = all killed)
# Conditions in all cases: 10 µM unless noted
# SK-MEL-2 melanoma = test system: SK-MEL-2 melanoma
# EKVX NSCLC = test system: EKVX NSCLC
# SN12C renal = test system: SN12C renal
# UO-31 renal = test system: UO-31 renal
# TK-10 renal = test system: TK-10 renal
# ACHN renal = test system: ACHN renal
# CAKI-1 renal = test system: CAKI-1 renal
# A498 renal = test system: A498 renal
# CCRF-CEM leukemia = test system: CCRF-CEM leukemia
# MOLT-4 leukemia = test system: MOLT-4 leukemia
# SR leukemia = test system: SR leukemia
# RPMI-8226 leukemia = test system: RPMI-8226 leukemia
# OVCAR-8 ovarian = test system: OVCAR-8 ovarian
# OVCAR-5 ovarian = test system: OVCAR-5 ovarian
# OVCAR-4 ovarian = test system: OVCAR-4 ovarian
# SK-OV-3 ovarian = test system: SK-OV-3 ovarian
# IGROV1 ovarian = test system: IGROV1 ovarian
# OVCAR-3 ovarian = test system: OVCAR-3 ovarian
# HS 578T breast = test system: HS 578T breast
# NCI/ADR-RES ovarian = test system: NCI/ADR-RES ovarian
Structure (SMILES),growth (SK-MEL-2 melanoma),growth (EKVX NSCLC),growth (SN12C renal),growth (UO-31 renal),growth (TK-10 renal),growth (ACHN renal),growth (CAKI-1 renal),growth (A498 renal),growth (CCRF-CEM leukemia),growth (MOLT-4 leukemia),growth (SR leukemia),growth (RPMI-8226 leukemia),growth (OVCAR-8 ovarian),growth (OVCAR-5 ovarian),growth (OVCAR-4 ovarian),growth (SK-OV-3 ovarian),growth (IGROV1 ovarian),growth (OVCAR-3 ovarian),growth (HS 578T breast),growth (NCI/ADR-RES ovarian)
CCOP(=O)(OCCCl)c1nc(-c2ccc(C)cc2)oc1NCc1ccccc1 (stereo not given),87%,67.2%,70.4%,52.5%,100%,80%,49.5%,99.3%,72.4%,43.6%,66.8%,43.2%,78.7%,98.4%,68.3%,91%,62.4%,75%,74.6%,63.8%
Cn1cc(-c2nnc(N)nc2-c2c[nH]c3ccc(F)cc23)c2cccnc21,15.7%,62.4%,45.9%,48.4%,82.4%,54.6%,45.7%,86.2%,47.9%,28.9%,25.5%,49.1%,49.3%,83.3%,77.6%,65.8%,40.7%,25.3%,42%,72.9%
CC(=O)Nc1ccc(-n2cnc3cc(-c4ccc(O)cc4)ccc32)cc1C(F)(F)F,17.4%,27.3%,15.6%,10.3%,33%,6.32% (active),28.6%,57.1%,40.5%,29.6%,16.3%,16.6%,16.1%,37.9%,40.8%,56.3%,35.1%,24.7%,0.862% (active),16.3%
C=CC[N+](C)(C)CCn1c2ccccc2c2nc3cc(C)c(C)cc3nc21,112%,89.7%,14.2%,71%,106%,107%,90%,115%,102%,116%,85%,95.1%,98.4%,111%,95%,96.7%,42.6%,96.4%,56.2%,108%
O=C(Nc1ccccc1)N1CCN(c2cc(-c3cn(-c4ccccc4)nc3-c3cccc(O)c3)ccn2)CC1,57.4%,77.1%,88.8%,55.1%,129%,81.7%,70.3%,103%,36.8%,33%,19.2%,32.5%,43.9%,106%,84.2%,98.1%,84%,98.2%,83.1%,23.7%
COC(=O)/C=C/c1cccc2c1C(=O)NC(C)(c1cc3ccccc3oc1=O)N2 (stereo not given),-2.01% (active),78.2%,73.8%,31.3%,49%,30.8%,20.7%,49.7%,83.7%,63%,58.7%,82.6%,66.9%,77.6%,70%,41.7%,32%,74.1%,72%,80.1%
C=C1CC[C@@H]2[C@]3(C)COC(c4cn[nH]c4-c4cccc(Cl)c4)O[C@@H]3CC[C@@]2(C)[C@@H]1C/C=C1/C(=O)OCC1O (stereo not given in full),-23.7% (active),8.03% (active),-69.6% (active),-94.4% (active),3.28% (active),-87.4% (active),32.6%,151%,-14.9% (active),12.7%,14.7%,-11.7% (active),-23.3% (active),-62% (active),35.2%,49.6%,-44.1% (active),-62% (active),26.8%,-56.4% (active)
Cn1cc(-c2cc3nc(-c4c[nH]c5ccc(Br)cc45)cc(N)n3n2)c2ccccc21,-86.5% (active),-79.4% (active),-73% (active),-97.7% (active),-90.3% (active),-98.4% (active),-87.8% (active),-25% (active),-19.6% (active),-33.8% (active),2.66% (active),-10.1% (active),-85.1% (active),-86.1% (active),-57% (active),-66.5% (active),-57.2% (active),-40% (active),-22.5% (active),-32.8% (active)
C/C(=N\N=C\c1cc([N+](=O)[O-])ccc1Cl)c1ccc2c(c1)Nc1ccccc1S2,90.5%,48.5%,12.4%,-13.7% (active),8.88% (active),-43.5% (active),31.3%,6.23% (active),55%,44%,31.3%,71.7%,16.6%,69.4%,-10.7% (active),40.4%,40%,-4% (active),27.1%,55%
COc1ccc(C(=O)/C=C/c2ccc(Oc3nc(Nc4ccc(F)cc4)nc(N(C)C)n3)c(OC)c2)cc1,-8.47% (active),75.6%,32.2%,42.9%,95.7%,36.9%,49%,78.3%,19.2%,10.8%,12.2%,4.01% (active),37.9%,82.6%,43.5%,94.4%,63.1%,57.2%,58.3%,40%
NS(=O)(=O)c1ccc(N=Nc2c(O)n(CC(=O)Nc3ccccc3)c3ccccc23)cc1,42.7%,38.4%,52.7%,31.1%,84%,11%,7.36% (active),60%,50.2%,7.09% (active),18.5%,42.7%,11.3%,74.5%,57.3%,25.2%,38.9%,20.8%,52%,64.3%
NS(=O)(=O)c1ccc(CCNC(=O)CSc2ccc(-c3ccc(Br)cc3)nn2)cc1,56.4%,74.3%,80.7%,56.4%,72.2%,59.6%,65.3%,78.4%,54.3%,39%,55.9%,40.1%,64.6%,94.9%,49.3%,73%,72.1%,91%,73.1%,102%
Cc1sc2c(c1C)C(c1ccc(Cl)cc1)=N[C@@H](CC(=O)NCCCCCNC(=O)COc1ccc(C3CCC(=O)NC3=O)cc1)c1nnc(C)n1-2 (stereo not given in full),13.4%,29.5%,18.7%,27.8%,5.57% (active),44%,16.4%,48.4%,49.2%,16.4%,37.5%,-3.88% (active),16.2%,27.8%,22.8%,-16.9% (active),21.8%,44.7%,25%,97.3%
Cc1ccc(/C=C/c2n(Cc3ccc4ccccc4c3)c3ccccc3[n+]2Cc2ccc3ccccc3c2)cc1,-97.7% (active),-95.7% (active),-56.1% (active),-96% (active),-80% (active),-96.1% (active),-94.6% (active),-82.5% (active),-66.1% (active),-25.9% (active),-34.2% (active),-71% (active),-59.8% (active),-94% (active),-70.5% (active),-87.1% (active),-76% (active),-83.3% (active),-46.2% (active),-48.1% (active)
